Only some compounds are listed: those with a hit (about 14% of all), similar ones and a draw of the others.
Pf growth 48h: Primary qHTS for delayed death inhibitors of the malarial parasite plastid, 48 hour incubation. P. falciparum luciferase growth in erythrocytes, 48 h. Potency, µM (top dose mostly 28.7 µM), for inactives: top-dose activity change, negative = inhibition, actives largely listed as inhibitors. 310,000 tested, 5.9% active. AID 504832, 2011; note: potency is the fitted concentration of half-maximal effect
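Read-out is firefly luciferase luminescence from an integrated reporter in P. falciparum, so falling signal marks reduced parasite growth. Infected erythrocytes were at 2% hematocrit and 0.1% parasitemia (final) in Albumax-supplemented RPMI 1640.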
Pf growth 96h: Primary qHTS for delayed death inhibitors of the malarial parasite plastid, 96 hour incubation; P. falciparum luciferase reporter growth, 96 h; Potency, µM (series often up to 28.7 µM), for the others: at the highest dose activity change, negative = inhibition, most hits filed as inhibitors; 320,000 tested, 6.9% active; AID 504834, 2011; note: potency is the fitted concentration of half-maximal effect
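Two-generation exposure (96 h) targets delayed-death phenotype. Reporter parasites carrying integrated firefly luciferase, in red cells at 2% hematocrit and 0.05% parasitemia final, kept at 37 C, 5% CO2; luminescence loss indicates inhibition.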
Sm TGR inh: qHTS Assay for the Inhibitors of Schistosoma Mansoni Peroxiredoxins. purified TGR, DTNB reduction, TNB absorbance 405 nm. Potency, µM (doses to about 114 µM), for the others: top-dose activity change, negative = inhibition, actives largely listed as inhibitors. 360,000 tested, 3% active. AID 485364, 2010; note: potency is the fitted concentration of half-maximal effect; nearly all actives have a fitted effect of over 60% in size
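TGR 20 nM + NADPH 100 uM (dispensed conc.), cpd preinc 15 min RT; start with NADPH (500 uM addition) then DTNB (15 mM addition). Kinetic TNB absorbance, 405 nm filter. Four-parameter Hill fit across titration.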
Giardia FBPA inh: qHTS Assay for Inhibitors of Fructose-1,6-bisphosphate Aldolase from Giardia Lamblia; AID 2451, 2010; purified Giardia FBPA; 290,000 tested, 0.71% active; Potency, µM (top dose mostly 59.6 µM), without a hit: top-dose activity, negative = inhibition, most hits filed as inhibitors; note: potency is the fitted concentration of half-maximal effect; nearly all actives have a fitted effect of over 55% in size
Target sequence (A8B2U2 whole entry, looked up): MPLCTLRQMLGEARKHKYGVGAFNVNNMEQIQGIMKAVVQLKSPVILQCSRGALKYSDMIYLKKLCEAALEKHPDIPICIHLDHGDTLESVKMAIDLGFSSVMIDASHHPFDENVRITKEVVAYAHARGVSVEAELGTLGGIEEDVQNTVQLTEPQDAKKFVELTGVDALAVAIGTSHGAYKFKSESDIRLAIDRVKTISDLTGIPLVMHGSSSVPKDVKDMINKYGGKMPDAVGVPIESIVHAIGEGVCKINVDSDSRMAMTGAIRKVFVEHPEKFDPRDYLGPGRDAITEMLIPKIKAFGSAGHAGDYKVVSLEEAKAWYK
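40 nM FBPA preincubated 10 min at RT with compound (up to 57.5 uM final), then substrate plus GAPDH/TPI/NAD/arsenate coupling and diaphorase/resazurin added. Fluorescence read after 20 min at RT, 525/598 nm.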
HCMV inh: qHTS Assay for inhibitors of the human cytomegalovirus (HCMV) | HFF cells, HCMV-luciferase reporter, 72 h; hits give low values | activity change, negative = inhibition, % at 57.5 µM | 410,000 tested, 4.5% active; in the data active = activity change below about -60%; inconclusive = no clear call, values can overlap the other calls; inactive = above about -39%
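Two-dose cell screen: HFF monolayers treated with compounds and infected with luciferase-expressing HCMV at 1 PFU/cell, 72 h at 37C, then lysed for luciferase measurement.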
Numbers without * were called inactive; [ ] = another dose, or the depositor's remark. Unless noted, calls come from the whole dose curve; as a rule, active = well fitted curve in the direction sought with a large enough effect; inconclusive = small, poorly fitted or top-dose-only effect, or another doubt; inactive = no such curve, though single readings can be large; an effect the other way counts as inactive or inconclusive. % is set by controls: 0 for no effect and ±100 for the full control effect.

CC(=C/c1ccco1)/C=N/NC(=O)c1nnn(-c2nonc2N)c1CN(C)C was read as Pf growth 48h -9.7%, Pf growth 96h 59.3%, Sm TGR inh -14.8%, Giardia FBPA inh inconclusive and HCMV inh -60.1*.
Cc1n[nH]c(C)c1S(=O)(=O)N1CCCC(C(=O)N2CCN(c3ccc(Cl)cc3)CC2)C1 (centres undefined) was read as Pf growth 48h 6.57µM*, Pf growth 96h 1.5%, Sm TGR inh 7.5%, Giardia FBPA inh 10.3% and HCMV inh -75.6*.
`COC(=O)c1cc(NC(=O)c2ccc([N+](=O)[O-])cc2)c(=O)oc1C` gave Pf growth 48h -40.8%[1.15 µM], Pf growth 96h inconclusive, Sm TGR inh 56.2µM*, Giardia FBPA inh -1.8% and HCMV inh -10.8.
`COc1ccc(C2C=C(C34CC5CC(CC(C5)C3)C4)NC(=S)N2)cc1OC` (centres undefined) gave Pf growth 48h inconclusive, Pf growth 96h 9.28µM*, Sm TGR inh -2.0%, Giardia FBPA inh 4.0% and HCMV inh 77.3.
Screening O=C(CN1C(=O)CCC1=O)Nc1nc(-c2ccccn2)cs1 returned Pf growth 96h inconclusive, Sm TGR inh -10.5%, Giardia FBPA inh inconclusive and HCMV inh -61.9*.
CC(NC(=O)C1CCC(C)(C(=O)O)C1(C)C)c1ccccc1 (centres undefined) was read as Pf growth 48h 38.8%, Pf growth 96h 1.3%, Sm TGR inh -17.3%, Giardia FBPA inh 3.0% and HCMV inh 19.1.
Screening Cc1ccccc1CS(=O)(=O)c1cn(CC(=O)N2CCC(C)CC2)c2ccccc12 returned Pf growth 48h inconclusive, Pf growth 96h inconclusive, Sm TGR inh -8.5%, Giardia FBPA inh -6.2% and HCMV inh -6.0.
Screening C=Cc1cc(OC)c2c(c1)c(=O)oc1c2cc(OC)c2c(O)ccc(C3OC(C)C(O)C(C)(O)C3O)c21 (centres undefined) returned HCMV inh -97.8*.
For Cc1ccc2c(c1)c(=O)c1ccccc1n2CCCC(=O)Nc1c(F)cccc1F the results were Sm TGR inh 4.5% and HCMV inh -15.6.
For O=C1c2ccccc2C(=O)c2c(NCCCN(CCO)CCO)cccc21 the results were Pf growth 48h inconclusive, Pf growth 96h 44.9%, Sm TGR inh -8.3%, Giardia FBPA inh -0.3% and HCMV inh -102.8*.
`CCn1c(SCC(=O)c2ccc(Cl)cc2)nnc1-c1cccs1` gave Pf growth 96h -12.3%, Sm TGR inh -16.7%, Giardia FBPA inh -6.0% and HCMV inh -16.9.
`CCCC(C(=O)Nc1c(C)cccc1C)N1C(=O)C(=O)c2ccccc21` (centres undefined) gave HCMV inh -22.5.
Screening O=C(CSc1nc(=O)n(CCN2CCOCC2)c2c1CCCC2)Nc1ccc(F)cc1F returned Pf growth 48h inconclusive, Pf growth 96h -8.2%, Sm TGR inh 0.7% and HCMV inh -16.0.
For CCOc1ccc(N(C)S(=O)(=O)c2ccc3[nH]cc(C(=O)NCC4CCCO4)c(=O)c3c2)cc1 (centres undefined) the results were Pf growth 48h 13.1µM*, Pf growth 96h inconclusive, Sm TGR inh 7.7%, Giardia FBPA inh 7.1% and HCMV inh -18.1.
For COCCNC(=O)CSc1nc(-c2ccccc2)c(-c2ccccc2)o1 the results were Pf growth 48h 8.28µM*, Sm TGR inh 8.2%, Giardia FBPA inh -1.0% and HCMV inh 12.5.
`Cc1cccn2c(CN3CCNC(=O)CC3)c(C(=O)N(C)CCc3ccccc3)nc12` gave Pf growth 48h 9.9%, Pf growth 96h 1.85µM*, Sm TGR inh 0.4%, Giardia FBPA inh 1.4% and HCMV inh 29.7.
For CC(C)c1nc2sc3c(SCC(=O)NCc4ccco4)ncnc3c2c2c1CCC2 the results were Pf growth 48h 90.1%, Pf growth 96h 0.0%, Sm TGR inh 25.1µM*, Giardia FBPA inh -17.3% and HCMV inh 11.7.
COc1cc(C#N)c(NC(=S)N2CCN(C(=O)c3ccco3)CC2)cc1OC was read as HCMV inh 1.8.
`O=C(Nc1ccccc1)c1cccn(Cc2ccccc2)c1=O` gave Pf growth 48h 0.0%, Pf growth 96h 357.2%, Sm TGR inh 6.2%, Giardia FBPA inh 4.7% and HCMV inh -31.2.
For CN(C)c1ccc(-c2ccnc3c2CC(C)(C(=O)NCCC(F)(F)F)O3)cc1 (centres undefined) the results were HCMV inh -11.7.
`COc1ccc(N2CCC(CNC(=S)Nc3cccc(C)c3)C2)cc1` (centres undefined) gave Pf growth 48h 13.1µM*, Pf growth 96h 82.5%, Sm TGR inh -10.6%, Giardia FBPA inh -18.7% and HCMV inh inconclusive.
For COC(=O)c1cc(-c2ccc(C)o2)nc2ccccc12 the results were Pf growth 48h 19.0%, Pf growth 96h 24.5%, Sm TGR inh inconclusive, Giardia FBPA inh -14.7% and HCMV inh -2.6.
Screening C=CCN1CCN(C(c2ccc(Cl)cc2)c2nnnn2CCc2ccc(OC)c(OC)c2)CC1 (centres undefined) returned Pf growth 48h inconclusive, Pf growth 96h -4.2%, Sm TGR inh -5.7%, Giardia FBPA inh 3.2% and HCMV inh -100.7*.
Screening O=[N+]([O-])c1ccc(O)c(/C=N/Nc2ncnc3c2cnn3-c2ccccc2)c1 returned Pf growth 48h 1.17µM*, Pf growth 96h 0.522µM*, Sm TGR inh 0.6%, Giardia FBPA inh -22.9% and HCMV inh -98.9*.
`CN1CCc2nc(NC(=O)c3cccc(S(=O)(=O)N4CCc5ccccc54)c3)sc2C1` gave Pf growth 48h 5.86µM*, Pf growth 96h 58.4%, Sm TGR inh -5.0%, Giardia FBPA inh 18.0% and HCMV inh 20.8.
`C=CCNc1nc(N2CCOCC2)nc(N2CCOCC2)n1` gave Pf growth 48h -13.7%, Pf growth 96h 13.1µM*, Sm TGR inh -16.0%, Giardia FBPA inh 3.9% and HCMV inh 19.9.
CCOc1cc(CNCCc2cccc(F)c2)ccc1OC was read as Pf growth 48h 7.9%, Pf growth 96h inconclusive, Sm TGR inh -25.2%, Giardia FBPA inh inconclusive and HCMV inh 19.2.
For COc1ccc(OC)c(NC(=O)CN2C(=O)C(C)N(c3ccc(C)cc3)C2=O)c1 (centres undefined) the results were Pf growth 48h -17.0%, Pf growth 96h inconclusive, Sm TGR inh -0.3% and HCMV inh -10.0.
Cc1nc2cc(-c3ccccc3)nn2c(C)c1CCC(=O)NCc1cccc(Cl)c1 was read as Sm TGR inh -3.6% and HCMV inh -11.9.
Screening O=C1CSC(c2cccnc2)N1Cc1ccc(Cl)cc1Cl (centres undefined) returned Pf growth 48h inconclusive, Pf growth 96h 9.28µM*, Sm TGR inh -11.7%, Giardia FBPA inh 2.8% and HCMV inh 15.2.
